Activity calls are given as the source filed them. Unless noted, the rule behind the calls is not given here.

Experiment [1] has as its system Wnt5a (protein binding on small-molecule microarray). Briefly: Wnt5a binders on small-molecule microarray, primary screen, biophysical, 635/667 nm fluorescence (AID 1142).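 Note: fluorescence read at 667 nm with signal to noise per printed feature.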 The note with it: 635 nm fluorescence, higher = more signal.
Experiment [2] is described as follows: cell viability in Huh7 cells, primary screen, cytotoxicity control for HCV replication inhibitor project, CellTiter-Glo luminescence, basal, 48 h (AID 1143).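 Note: Huh7 hepatoma cells carrying a hepatitis C replication reporter with no stimulus; test concentration not given here.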 The note with it: Huh7 HCV replicon, higher = more signal, called active from +8 up or from −8 down. In general terms: Cellular ATP, detected with luciferase, serves as a proxy for viable cell number.
The nature of experiment [3]: P. aeruginosa biofilm formation inhibitors, primary screen, PAO1 strain, BacTiter-Glo luminescence, LB-PBS (AID 1144). The note with it: 12 h, higher = more signal.
Experiment [4] in a line: CREB reporter modulators without forskolin, primary screen, cell-based, PC12, CRE-LacZ reporter, unstimulated (AID 1145). The following applies: no forskolin, luminescence, 4.5 h, higher = more signal, called active from +8 up or from −8 down.
Experiment [5] is described as follows: CREB reporter modulators under forskolin, primary screen, cell-based, PC12, CRE-LacZ reporter, forskolin-stimulated (AID 1146).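 Note: PC12 cells with 6xCRE LacZ reporter stimulated by forskolin 10 µM; beta-galactosidase reporter signal reflecting CREB driven transcription.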 The following applies: luminescence, 4.5 h, higher = more signal, called active from +8 up or from −8 down.
The target of experiment [6] is Streptavidin (Streptomyces avidinii) (UniProt P22629). Put plainly: streptavidin binders on small-molecule microarray, primary screen, artefact control for SMM compound annotation, biophysical, 635/667 nm fluorescence (AID 1147).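 Note: signal reflects streptavidin binding to arrayed compounds as a control protein.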 The following applies: streptavidin binding, higher = more signal.
Sequence of Streptavidin (Streptomyces avidinii) (P22629 whole entry, looked up): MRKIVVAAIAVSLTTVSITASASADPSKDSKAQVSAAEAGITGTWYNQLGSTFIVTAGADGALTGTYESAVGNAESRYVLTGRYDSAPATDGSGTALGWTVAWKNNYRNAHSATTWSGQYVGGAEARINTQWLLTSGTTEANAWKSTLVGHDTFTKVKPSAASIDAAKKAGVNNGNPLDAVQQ
A short description of experiment [7]: small-molecule binders of probe aInhba, primary screen, biochemical, small-molecule microarray, 635/667 nm fluorescence (AID 1148).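 Note: score merges 667nm spot fluorescence with signal-to-noise for antibody binding to printed compounds.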 The following applies: higher = more signal.
Experiment [8] concerns the target Torsin-1A (Homo sapiens) (UniProt O14656). Put plainly: torsin A binders from cell lysate, primary screen, small-molecule microarray, wild-type, 635/667 nm (AID 1149). The note with it: COS7 hTOR1A-WT lysate, 635 nm fluorescence, higher = more signal.
Experiment [9] has the same target. Put plainly: small-molecule binders of mutant TOR1A in lysate, primary screen, cell lysate, small-molecule microarray, COS7 lysate, 635/667 nm fluorescence (AID 1150).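 Note: score pools 667 nm emission and signal to noise measuring lysate protein binding.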 The following applies: COS7 hTOR1A mutant lysate, 635 nm fluorescence, higher = more signal.
In experiment [10] the test system is Sonic hedgehog protein (Shh). Briefly: small-molecule binders of Shh protein, primary screen, biochemical, small-molecule microarray, 635/667 nm fluorescence (AID 1151).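 Note: Shh protein binding to compounds spotted on small-molecule microarray slides; score combines spot fluorescence intensity with signal-to-noise across triplicate slides.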 The note with it: small-molecule microarray binding, 635 nm fluorescence; higher = more signal.
Experiment [11] in a line: E. coli DRC41 culture turbidity changes, primary screen, E. coli filamentation inducer project, strain DRC41, OD650, 48 h (AID 1152).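 Note: E. coli MC1000 strain DRC41 lacking acrAB efflux pump and sulA.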 The following applies: E. coli DRC41 (acrAB sulA), higher = more signal, called active from +8 up or from −8 down.
A short description of experiment [12]: small-molecule binders of probe aLefty1, primary screen, biochemical, small-molecule microarray, 635/667 nm fluorescence (AID 1153).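 Note: score merges spot fluorescence with signal-to-noise ratio from the scanned slide images.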 The following applies: higher = more signal.
A short description of experiment [13]: PSAC antagonists in infected red cells, primary screen, cell-based, P. falciparum Indochina, OD700, 1 h (AID 1154). The note with it: P. falciparum Indochina infected RBC osmotic lysis, higher = more signal, called active from +8 up or from −8 down.
Experiment [14] is described as follows: PSAC antagonists in infected red cells, primary screen, cell-based, P. falciparum Indochina, OD700, 2 h (AID 1155).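 Note: lysis reports solute entry through the parasite surface anion channel PSAC; channel blockers reduce lysis of infected cells.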 The note with it: P. falciparum Indochina infected erythrocytes, osmotic lysis OD700; higher = more signal, called active from +8 up or from −8 down.
A short description of experiment [15]: osmotic lysis modulators in infected erythrocytes, primary screen, PSAC antagonist project, cell-based, P. falciparum Indochina, OD700, 3 h (AID 1156). The note with it: higher = more signal, called active from +8 up or from −8 down.
Experiment [16] is described as follows: PSAC antagonists in infected red cells, primary screen, cell-based, P. falciparum Indochina, OD700, 18 h (AID 1157). The note with it: P. falciparum Indochina infected erythrocytes, osmotic lysis OD700, 18 h; higher = more signal, called active from +8 up or from −8 down.
Experiment [17] can be described thus: modulators of S6 phosphorylation in cells, primary screen, cell-based, A549, cytoblot, luminescence, serum-stimulated (AID 1158).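 Note: serum-stimulated A549 lung adenocarcinoma cells; signal is phosphorylated S6 detected by cytoblot immunostaining with HRP secondary.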 The following applies: A549 phospho-S6 cytoblot, 5 h, higher = more signal.
Experiment [18] deals with NADPH oxidase 2 (Homo sapiens) (UniProt P04839). Put plainly: NOX2-dependent H2O2 signal modulators, primary screen, NOX inhibitor project, cell-based, HEK293-NOX2, PMA-stimulated, Amplex Red fluorescence (AID 1159). Note: test concentration not given here. The note with it: 45 min, higher = more signal, called active from +8 up or from −8 down.
Sequence of NADPH oxidase 2 (Homo sapiens) (P04839 whole entry, looked up): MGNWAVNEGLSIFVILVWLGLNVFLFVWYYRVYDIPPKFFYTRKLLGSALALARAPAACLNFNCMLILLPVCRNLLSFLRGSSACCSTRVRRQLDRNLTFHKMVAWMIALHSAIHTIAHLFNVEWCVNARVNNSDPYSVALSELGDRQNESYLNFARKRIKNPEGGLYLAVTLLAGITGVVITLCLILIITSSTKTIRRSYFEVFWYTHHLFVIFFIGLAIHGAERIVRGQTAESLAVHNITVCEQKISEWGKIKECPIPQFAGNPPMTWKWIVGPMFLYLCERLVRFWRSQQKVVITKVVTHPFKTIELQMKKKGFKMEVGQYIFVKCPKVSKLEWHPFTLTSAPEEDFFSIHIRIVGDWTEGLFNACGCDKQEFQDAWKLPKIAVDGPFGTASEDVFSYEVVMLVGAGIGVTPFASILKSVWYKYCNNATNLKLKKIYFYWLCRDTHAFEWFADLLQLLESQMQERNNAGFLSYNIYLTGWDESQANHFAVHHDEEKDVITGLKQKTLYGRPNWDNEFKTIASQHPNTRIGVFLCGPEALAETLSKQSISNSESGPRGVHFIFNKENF
Experiment [19] addresses NADPH oxidase 4 (Homo sapiens) (UniProt Q9NPH5). Briefly: NOX4-dependent H2O2 signal modulators, primary screen, NOX inhibitor project, cell-based, HEK293-NOX4, tetracycline-induced, Amplex Red fluorescence (AID 1160). The note with it: 45 min, higher = more signal, called active from +8 up or from −8 down.
The target of experiment [20] is NADPH oxidase 5 (Homo sapiens) (UniProt Q96PH1). Put plainly: NOX5-dependent H2O2 signal modulators, primary screen, NOX inhibitor project, cell-based, HEK293-NOX5, Amplex Red fluorescence (AID 1161). The following applies: HEK293-NOX5, ionomycin, 45 min, higher = more signal.
Sequence of NADPH oxidase 5 (Homo sapiens) (Q96PH1 whole entry, looked up): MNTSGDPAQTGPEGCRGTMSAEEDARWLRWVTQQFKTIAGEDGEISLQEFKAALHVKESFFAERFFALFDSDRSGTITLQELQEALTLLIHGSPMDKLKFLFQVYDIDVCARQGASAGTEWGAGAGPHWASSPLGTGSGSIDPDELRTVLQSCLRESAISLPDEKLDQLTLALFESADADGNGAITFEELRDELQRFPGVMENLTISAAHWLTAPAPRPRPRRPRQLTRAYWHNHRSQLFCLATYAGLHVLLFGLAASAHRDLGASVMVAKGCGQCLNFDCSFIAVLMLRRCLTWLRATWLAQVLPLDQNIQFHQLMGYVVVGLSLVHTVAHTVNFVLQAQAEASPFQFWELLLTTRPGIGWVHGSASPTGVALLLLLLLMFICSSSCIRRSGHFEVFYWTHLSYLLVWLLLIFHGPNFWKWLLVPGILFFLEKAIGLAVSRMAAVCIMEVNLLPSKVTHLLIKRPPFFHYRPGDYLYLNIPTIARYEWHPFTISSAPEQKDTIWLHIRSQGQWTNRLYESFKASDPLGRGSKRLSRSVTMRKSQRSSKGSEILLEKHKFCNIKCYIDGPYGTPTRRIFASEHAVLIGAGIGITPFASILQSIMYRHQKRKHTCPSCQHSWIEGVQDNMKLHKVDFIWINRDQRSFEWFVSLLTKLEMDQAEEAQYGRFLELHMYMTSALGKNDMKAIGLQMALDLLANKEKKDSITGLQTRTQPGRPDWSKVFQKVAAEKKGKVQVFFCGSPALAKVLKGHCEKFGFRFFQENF

Sequence of NADPH oxidase 4 (Homo sapiens) (Q9NPH5 whole entry, looked up): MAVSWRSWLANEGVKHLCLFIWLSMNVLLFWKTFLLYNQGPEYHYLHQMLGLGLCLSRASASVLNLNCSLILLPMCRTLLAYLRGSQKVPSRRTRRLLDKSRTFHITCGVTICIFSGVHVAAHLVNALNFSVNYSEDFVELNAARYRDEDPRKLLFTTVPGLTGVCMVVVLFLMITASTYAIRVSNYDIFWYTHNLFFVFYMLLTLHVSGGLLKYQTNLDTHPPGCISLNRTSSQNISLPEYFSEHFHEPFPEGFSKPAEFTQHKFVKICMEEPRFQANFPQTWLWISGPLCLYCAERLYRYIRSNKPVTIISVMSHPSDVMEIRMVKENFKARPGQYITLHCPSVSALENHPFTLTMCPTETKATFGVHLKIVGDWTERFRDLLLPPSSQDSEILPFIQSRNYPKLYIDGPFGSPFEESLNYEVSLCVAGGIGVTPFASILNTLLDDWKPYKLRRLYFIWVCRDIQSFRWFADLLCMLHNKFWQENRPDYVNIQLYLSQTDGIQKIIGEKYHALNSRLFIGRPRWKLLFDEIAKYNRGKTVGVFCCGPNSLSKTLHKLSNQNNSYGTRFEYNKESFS
Sequence of Torsin-1A (Homo sapiens) (O14656 whole entry, looked up): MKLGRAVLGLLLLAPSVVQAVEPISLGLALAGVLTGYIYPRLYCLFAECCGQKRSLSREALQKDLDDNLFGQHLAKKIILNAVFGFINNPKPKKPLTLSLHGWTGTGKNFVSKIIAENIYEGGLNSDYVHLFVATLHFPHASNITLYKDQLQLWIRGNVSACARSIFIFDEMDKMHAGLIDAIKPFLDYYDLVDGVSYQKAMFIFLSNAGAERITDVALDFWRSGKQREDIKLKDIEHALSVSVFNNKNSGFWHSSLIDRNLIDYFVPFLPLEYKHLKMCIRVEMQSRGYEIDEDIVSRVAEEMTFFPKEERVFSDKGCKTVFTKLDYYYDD

`O=C(NC1CC1)[C@@H]1c2ccccc2C(=O)N(Cc2ccc(OC(F)(F)F)cc2)[C@H]1c1ccc(CO)cc1`: the composite z-score was 0.227 in [1]; -0.894 in experiment [6]; -0.176 in experiment [7]; -0.0394 with Torsin-1A (Homo sapiens) [8]; 0.136 in the experiment with Torsin-1A (Homo sapiens) [9]; 0.391 in experiment [10]. In [12], this compound returned a composite z-score of 0.118. For the same compound, the z-score is -2.05 (inactive) in experiment [2]; -1.32 (inactive) in experiment [3]; 0.441 (inactive) in experiment [4]; -0.673 (inactive) in experiment [5]; 0.93 (inactive) in experiment [11]; 1.49 (inactive) in [13]. The z-score is -0.538 (inactive) in experiment [14]; 2.44 (inactive) in experiment [15]; -1.2 (inactive) in experiment [16]; 0.358 in experiment [17]; 0.0746 (inactive) in experiment [18]; -0.866 (inactive) in experiment [19]. Further, the z-score in experiment [20] is -0.523.
As for `C=C(CCCC)/C(=C/C[C@H](OC(=O)c1ccncc1)c1cccc(OCCO)c1)c1cnc2ccccc2c1`, the composite z-score is 0.24 in [1]; 0.905 in [6]; 0.0155 in [7]; 0.947 with Torsin-1A (Homo sapiens) [8]; 0.706 with Torsin-1A (Homo sapiens) [9]; 1.78 in experiment [10]. The composite z-score in experiment [12] amounted to 0.0429. The z-score in experiment [2] was -1.58 (inactive); in [3], 0.124 (inactive); in experiment [4], 2.6 (inactive); in experiment [5], 0.256 (inactive); in experiment [11] it was -0.639 (inactive); in experiment [13], 23.9 (active). For the same compound, the z-score in experiment [14] was 7.01 (inactive); in experiment [15] it was 1.5 (inactive); in [16], 1.26 (inactive); in experiment [17], -0.282; in experiment [18], -0.777 (inactive); in experiment [19], -0.293 (inactive). Moreover, in experiment [20], the z-score is -1.82.
On to `COC(=O)[C@@]1(Cc2ccc(F)cc2)[C@H]2c3cc(C(=O)N(C)C)n(CCc4ccc(O)c(O)c4)c3C[C@H]2CN1C(=O)c1ccccc1`, for which the composite z-score in experiment [1] was 0.643; in experiment [6], 0.365; in experiment [7], 0.528; with Torsin-1A (Homo sapiens) [8], 0.411; with Torsin-1A (Homo sapiens) [9], 0.92; in experiment [10] it was -1.67. In [12], this compound displayed a composite z-score of 0.162. Further, the z-score in experiment [2] was 0.395 (inactive); in experiment [3] it was -0.0598 (inactive); in experiment [4], 0.387 (inactive); in experiment [5], 1.4 (inactive); in experiment [11], -0.81 (inactive); in experiment [13], 0.183 (inactive). Also, the z-score in experiment [14] is 0.194 (inactive); in experiment [15], 0.248 (inactive); in experiment [16], 0.494 (inactive); in experiment [17], 0.407; in experiment [18] it was -0.168 (inactive); in [19], -1.31 (inactive). In experiment [20], this compound gave a z-score of -0.966.
`CC(C)NC(=O)[C@@H]1c2ccccc2C(=O)N(Cc2ccccc2C(F)(F)F)[C@H]1c1ccc(CO)cc1`: the composite z-score was -0.0854 in [1]; -0.962 in experiment [6]; -0.169 in [7]; -0.371 in the experiment with Torsin-1A (Homo sapiens) [8]; 0.0029 in the experiment with Torsin-1A (Homo sapiens) [9]; -0.214 in experiment [10]. Besides, the composite z-score in [12] was -0.556. The z-score in experiment [2] is -2.26 (inactive); in [3], -0.949 (inactive); in [4], -0.179 (inactive); in experiment [5], 1.71 (inactive); in experiment [11], 0.0029 (inactive); in experiment [13], 2.58 (inactive). The z-score in [14] is 0.0744 (inactive); in experiment [15], 1.32 (inactive); in experiment [16] it was 0.596 (inactive); in experiment [17], -0.262; in experiment [18] it was 1.21 (inactive); in experiment [19] it was -0.805 (inactive). In addition, the z-score in experiment [20] is -1.97.

Source of the values: PubChem BioAssay.
